The list is not random: actives were taken first. Their share in the collection is about 1.5%.
Neddylation inh: inhibitors of cullin neddylation, primary screen, biochemical, TR-FRET, uHTS, NAE and Ubc12; NEDD8-conjugating enzyme Ubc12 (Homo sapiens) + NEDD8-activating enzyme E1 regulatory …; inhibition, % at 25 µM; 0.58% of 360,000 active; in the data active = inhibition above about 36%
NPR2 activator: human GC-B receptor activators, primary screen, HEK293 GC-B cells, cGMP TR-FRET, EC30 CNP | Atrial natriuretic peptide receptor 2 (Homo sapiens), P20594 | activation, % at 10 µM | AID 1920062, 2024 | 0% at EC30 CNP, 100% saturating CNP | 0.11% of 370,000 active;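 active = activation at 10 µM reaching about 35% in either raw or pattern-adjusted values, limit read from the data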
Target sequence (P20594 whole entry, looked up): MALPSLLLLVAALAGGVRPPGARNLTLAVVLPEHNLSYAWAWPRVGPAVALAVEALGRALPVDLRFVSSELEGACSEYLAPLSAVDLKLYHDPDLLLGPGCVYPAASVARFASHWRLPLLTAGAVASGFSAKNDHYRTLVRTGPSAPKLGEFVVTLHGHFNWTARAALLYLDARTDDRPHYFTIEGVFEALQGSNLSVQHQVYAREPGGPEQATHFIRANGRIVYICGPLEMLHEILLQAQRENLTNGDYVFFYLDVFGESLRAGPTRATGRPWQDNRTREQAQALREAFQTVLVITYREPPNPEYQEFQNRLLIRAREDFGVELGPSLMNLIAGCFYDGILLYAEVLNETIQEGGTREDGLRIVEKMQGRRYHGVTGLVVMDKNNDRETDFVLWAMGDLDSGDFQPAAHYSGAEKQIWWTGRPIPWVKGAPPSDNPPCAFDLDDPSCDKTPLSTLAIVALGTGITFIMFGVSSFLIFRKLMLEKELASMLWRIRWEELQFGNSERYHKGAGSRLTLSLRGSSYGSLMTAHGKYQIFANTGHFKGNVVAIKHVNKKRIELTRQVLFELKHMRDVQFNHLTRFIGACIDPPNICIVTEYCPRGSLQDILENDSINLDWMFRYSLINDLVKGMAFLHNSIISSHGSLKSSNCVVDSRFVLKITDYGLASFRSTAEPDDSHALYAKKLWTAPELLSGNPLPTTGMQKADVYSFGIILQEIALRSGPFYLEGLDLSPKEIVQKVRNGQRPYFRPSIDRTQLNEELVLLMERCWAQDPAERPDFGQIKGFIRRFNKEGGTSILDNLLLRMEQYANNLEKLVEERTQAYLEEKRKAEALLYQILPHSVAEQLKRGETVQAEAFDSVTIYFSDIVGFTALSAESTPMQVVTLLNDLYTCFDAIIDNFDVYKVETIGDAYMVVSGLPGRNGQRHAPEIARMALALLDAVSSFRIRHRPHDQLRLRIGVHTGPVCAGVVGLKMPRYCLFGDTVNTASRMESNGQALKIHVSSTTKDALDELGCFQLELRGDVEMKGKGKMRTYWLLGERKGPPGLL
NadD block: inhibitors of S. aureus NadD, primary screen, biochemical, colorimetric, uHTS. inhibition, % at 20 µM. purified NadD enzyme, colorimetric absorbance read-out. 0.78% of 360,000 active. Nicotinate-nucleotide adenylyltransferase NadD (Staphylococcus aureus N315); in the data active = inhibition above about 26%
NPR1 activator: GC-A stimulated cGMP production enhancers – HEK293 GC-A cells, cGMP TR-FRET, EC30 ANP, primary screen | Atrial natriuretic peptide receptor 1 (Homo sapiens), P16066 | 0% at EC30 ANP, 100% saturating ANP | activation, % at 10 µM | 0.14% of 370,000 active; in the data active = activation above about 40%
NadD inh conf: inhibitors of S. aureus NadD, confirmation, biochemical, colorimetric, single concentration | AID 624309, 2012 | 13% of 2,000 active | inhibition, % at 20 µM | purified S. aureus NadD, colorimetric enzyme assay | shares compounds with NadD block; in the data active = inhibition mostly above about 42%, no sharp cut-off; inactive = mostly below about 42%
* marks the source's active call; other numbers are inactive results; . = no result given.

SMILES	Neddylation inh	NPR2 activator	NadD block	NPR1 activator	NadD inh conf
Oc1ccc(C[C@H]2CNC(=S)N2CC2CCCN2C[C@H](Cc2ccccc2)N2C[C@H](Cc3ccc(O)cc3)N(CC3CCCCC3)C2=S)cc1 (some centres not stated)	-4.3	3.9	53.4*	0.6	19.5
CCCn1c(C(C)Nc2nc(-c3ccc(Cl)c([N+](=O)[O-])c3)cs2)nc2cc(Cl)c(N3CCCCC3)cc21 (configuration not stated)	1.6	.	33.4*	.	5.1
COc1ccc(-c2cc(NCCc3ccncc3)n3ncnc3n2)cc1	25.0	-3.5	-5.4	-2.2	.
S=C1Cc2ccccc2N1	-19.1	11.4	30.7*	1.3	38.9
O=C(CN1C(=O)C2(OCCCO2)c2ccccc21)NCc1ccc2ccccc2c1	.	0.1	.	-3.0	.
Cc1cc(C)c2cc(CN(Cc3ccc4c(c3)OCO4)Cc3nnnn3Cc3ccco3)c(=O)[nH]c2c1	0.4	-3.9	37.0*	-4.9	9.8
Cc1cccc(N2CC(C(=O)Nc3nnc(SCC(=O)Nc4cc(C)on4)s3)CC2=O)c1 (configuration not stated)	-17.9	-7.5	74.4*	-5.5	0.4
COC(=O)c1c(NC(=O)C2SC(=NC3CCCCC3)C(C(N)=O)=C2N)sc2c1CCCC2 (configuration not stated)	-110.8	0.7	38.0*	-2.7	7.4
C[C@H](O)[C@@H]1CN2CCc3ccc(-c4ccc5c(c4)OCO5)cc3[C@@H]2C[C@@H]1N(C)C(=O)c1cccc(Cl)c1	.	-8.5	.	-0.3	.
O=C(N/N=C/c1ccco1)c1cccc(N2Cc3ccccc3C2)c1	-4.4	-7.1	34.8*	-9.2	46.6
CC1OC(OC2C(Oc3c(-c4ccc(O)cc4)oc4cc(O)cc(O)c4c3=O)OC(COC3O[C@@H](C)[C@H](O)[C@@H](O)C3O)C(O)C2O)C(O)C(O)C1O (some centres not stated)	-17.0	0.1	-1.0	0.3	.
Oc1ccc(C[C@@H](CN2CCCC2CN2C(=S)NC[C@@H]2Cc2ccccc2)N2C[C@H](Cc3ccccc3)N(CC3CCCCCC3)C2=S)cc1 (some centres not stated)	-11.7	4.9	45.5*	-1.8	-4.3
COC(=O)C[C@@H]1CC[C@H]2[C@H](COc3ccc(NC(=O)Nc4ccc(Cl)cc4)cc3C(=O)N2C)O1	.	3.4	.	2.0	.
O=C(N/N=C/c1ccc([N+](=O)[O-])o1)c1cn(-c2ccccc2)nc1-c1ccc(Cl)cc1	0.1	-9.9	35.5*	-8.5	0.8
O=S(=O)(c1ccc2c(c1)C(=NO)c1cc(S(=O)(=O)N3CCCCC3)ccc1-2)N1CCCCC1	.	-3.9	33.9*	-5.7	7.5
COc1ccc(NCC(=O)N/N=C2\CCc3ccccc32)cc1	-10.1	0.8	30.5*	-3.0	7.3
COc1ccccc1-c1cc(C(F)(F)F)nc(N2CCCC2)n1	-8.5	-0.8	-2.9	-7.9	.
CCCn1cc(C(=O)Nc2ccc(Oc3cccnc3)cc2)c2ccccc21	.	-4.7	.	2.7	.
COC(=O)[C@]12C[C@H](CC(=O)NCc3cccc(C(F)(F)F)c3)C(=O)N(CCc3ccc(OC)c(OC)c3)C1=C[C@H](COCc1ccccc1)O[C@@H]2C	.	4.4	.	-3.3	.
O=C(NNC(=O)c1cc(-c2ccc(Cl)cc2)nc2ccccc12)c1csc(N2CCOCC2)n1	2.0	-6.2	31.1*	3.5	37.3*
COc1ccc(CNc2cccnc2Cl)cc1	-2.3	0.8	3.9	3.3	.
C[C@H]1C(=O)N2[C@@H](C[C@]3(c4c[nH]c5ccccc45)c4ccccc4N(S(=O)(=O)c4ccccc4)[C@H]23)C(=O)N1C	.	-5.9	.	-6.3	.
COc1cccc(C2CC=C(C(=O)O)CN2S(=O)(=O)c2ccc(C)cc2)c1 (configuration not stated)	.	10.4	.	1.9	.
Cc1c(C(=O)NCC(c2ccco2)N(C)C)oc2c(Cl)cccc12 (configuration not stated)	9.2	4.9	-3.7	-3.5	.
CC(C)NC(=O)N[C@H]1C[C@@H]2O[C@H](CO)CC[C@@H]2O[C@@H]1CCc1ccc(-c2ccc(F)cc2)cc1	.	-1.4	.	7.8	.
SMILES	Neddylation inh	NPR2 activator	NadD block	NPR1 activator	NadD inh conf
Cc1ccc(Cn2c(C(CO)Nc3nc(-c4ccc(Cl)c([N+](=O)[O-])c4)cs3)nc3ccccc32)cc1 (configuration not stated)	-1.9	-3.7	51.5*	-0.2	41.0
CC(=O)c1ccccc1NC(=O)CN1C(=O)CS/C1=C\c1nc(-c2ccc(C)cc2)cs1	-5.5	-1.0	46.1*	-2.6	1.5
Cc1nnc(NC(=O)c2cc(-c3ccco3)nc3ccccc23)s1	-4.5	-4.7	14.5	-5.4	.
CCOC(=O)N1CCN(C(=O)CSc2nc3c(cnn3-c3ccccc3)c(=O)[nH]2)CC1	6.8	-10.5	-6.0	-5.0	.
S=C(Nc1ccc(N2CCOCC2)cc1)Nc1ccc2nc(-c3ccco3)c(-c3ccco3)nc2c1	-11.7	-5.9	42.1*	-2.9	1.8
Cc1ccc(C2(SCC(N)C(=O)O)c3ccccc3-c3ccccc32)cc1 (configuration not stated)	-1.5	-12.0	38.9*	-3.6	53.6*
COc1ccc(/C=C2\CCn3c2nc2cc(C(=O)O)ccc2c3=O)cc1	11.3	0.3	-1.0	2.0	.
CCOc1ccc(N2C(=O)/C(=C\c3ccc(OC)c(O)c3)S(=O)(=O)C2c2cccc([N+](=O)[O-])c2)cc1 (configuration not stated)	-18.9	-3.4	33.5*	-6.4	8.5
COc1ccccc1C(=O)N1CCC(Oc2cccnc2)CC1	.	6.6	.	1.4	.
Cc1ccc(C)c(NC(=O)COC(=O)c2ccc(S(=O)(=O)N3CCCCC3)cc2)c1	2.2	-3.5	31.0*	-1.4	-0.5
Cc1cc(C)c2sc(NNC(=O)c3ccc(S(=O)(=O)N4CCc5ccccc5C4)cc3)nc2c1	17.9	0.4	63.7*	-1.7	55.6*
CC(CCN1CCC(C(O)(c2ccccc2)c2ccccc2)CC1)Oc1ccc(C#N)c(F)c1 (configuration not stated)	.	-15.0	.	-20.4	.
Cc1ccc(NC(=O)CN2C(=O)S/C(=C/c3ccc(O)c([N+](=O)[O-])c3)C2=O)cc1C	-42.3	-9.4	34.8*	-11.5	33.8
COC(CNC(=O)[C@H](Cc1ccccc1)NCC(=O)NC1CCCCC1)OC	.	-1.8	.	-2.1	.
Cc1cccc(-c2cccc3c4c([nH]c23)[C@@H]2C[C@H](N(C)C(=O)Nc3ccccc3)[C@H]([C@H](C)O)CN2CC4)c1	.	-5.4	.	-1.5	.
Cc1ccc(NC(=O)N(Cc2ccc3c(c2)OCO3)Cc2cc3cc4c(cc3[nH]c2=O)OCCO4)cc1	1.6	6.6	34.1*	7.0	8.6
